Screening results as filed in PubChem BioAssay.
An excerpt weighted towards active compounds, which were near 8.3% of everything screened.
RORgamma inh = blocks mouse ROR gamma transcriptional activity. Drosophila S2 Gal4-RORgamma UAS-luciferase reporter, 20 h. 310,000 tested, 5.4% active. Potency, µM (series often up to 53.6 µM), for the others: at the highest dose activity change, negative = inhibition, actives largely listed as inhibitors; further: potency means the concentration at half of the fitted maximal effect; on the % scale 0 is the no-effect control and ±100 the full control effect; nearly all actives have a fitted effect of over 60% in size
Target sequence (P51450 whole entry, looked up, the tested form may be a part): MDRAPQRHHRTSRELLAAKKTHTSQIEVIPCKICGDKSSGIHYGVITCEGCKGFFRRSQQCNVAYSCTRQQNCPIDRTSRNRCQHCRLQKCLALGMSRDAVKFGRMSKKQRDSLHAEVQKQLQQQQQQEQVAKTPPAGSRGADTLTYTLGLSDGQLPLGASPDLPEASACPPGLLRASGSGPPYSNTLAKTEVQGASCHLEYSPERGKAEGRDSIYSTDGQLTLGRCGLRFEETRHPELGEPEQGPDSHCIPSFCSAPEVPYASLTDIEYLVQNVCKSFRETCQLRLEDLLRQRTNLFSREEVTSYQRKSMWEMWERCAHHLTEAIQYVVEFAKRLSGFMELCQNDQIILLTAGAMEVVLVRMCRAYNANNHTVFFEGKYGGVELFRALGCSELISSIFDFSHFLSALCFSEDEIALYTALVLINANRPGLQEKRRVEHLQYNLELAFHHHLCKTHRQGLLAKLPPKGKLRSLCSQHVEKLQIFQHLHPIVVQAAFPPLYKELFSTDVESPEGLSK
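Stably transfected Drosophila Schneider cells are the test system, with ROR gamma fused to Gal4 and luciferase under UAS control; luminescence is read after 20 hr of 700 uM copper sulfate induction at ambient temperature.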
VP16 counter = Gal4-VP16 reporter inhibition counter-screen | Drosophila S2 Gal4-VP16 UAS-luciferase, luminescence, 20 h | Potency, µM (doses to about 53.6 µM), for the others: top-dose activity, negative = inhibition, most hits filed as inhibitors | 310,000 tested, 3.5% active;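 further: Gal4-VP16 expression switched on by copper sulfate through the metallothionein promoter; potency means the concentration at half of the fitted maximal effect; on the % scale 0 is the no-effect control and ±100 the full control effect; nearly all actives have a fitted effect of over 50% in size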
BCR signal inh = blocks chronic active B-cell receptor signaling. ABC-DLBCL IkBa-CBG/CBR reporter, luminescence ratio, 4 h. Potency, µM (highest dose often 46.1 µM), without a hit: at the top dose activity change, negative = inhibition, actives largely listed as inhibitors. 340,000 tested, 0.05% active; active means well fitted inhibition curve with a large enough effect in the signal ratio, with a control signal flat, not every such curve was filed as active; inconclusive means small, poorly fitted or top-dose-only effect, or effect the other way, or a change in a side signal; the % refers to the signal ratio;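 further: potency means the concentration at half of the fitted maximal effect; plate controls were basal doxycycline-induced cells for no effect and cells given 10 µM MG132 for full effect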
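TMD8 ABC-DLBCL cells carrying doxycycline-inducible green luciferase fused to IkappaBalpha plus unfused red luciferase were exposed to compounds (up to 46 uM) for 4 hrs at 37C. Activity came from the overlap-corrected green/red luminescence ratio.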
SW480 rereplic = DNA re-replication induction in SW480 cells; 340,000 tested, 1.8% active; Potency, µM (series often up to 46.1 µM), for inactives: at the top dose re-replication activation, actives largely listed as activators; AID 624297; SW480 DNA re-replication, Hoechst DNA content imaging, 48 h; further: potency means the concentration at half of the fitted maximal effect; % of control where 0% means no effect; nearly all actives have a fitted effect of over 55% in size
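SW480 cells exposed to compounds for 48 hr at 37 C, 5% CO2, then Hoechst-stained 40 min. Nuclear DNA content imaged by fluorescence scanning (405 nm excitation, 500-530 nm emission); re-replication scored as increased high-intensity nuclei.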
MCF10A rerep = inducers of DNA re-replication in MCF 10A breast cells; MCF 10A DNA re-replication, Hoechst nuclear intensity, 48 h; Potency, µM (doses to about 46.1 µM), without a hit: top-dose activity, positive = re-replication, most hits filed as activators; 350,000 tested, 2.9% active; further: potency means the concentration at half of the fitted maximal effect; % of control where 0% means no effect; nearly all actives have a fitted effect of over 50% in size
Giardia killer = kills Giardia lamblia | activity change, % at 7.66 µM, hits read low | AID 540267 | 340,000 tested, 0.15% active | Giardia lamblia trophozoite viability; in the data active means activity change below about -80%; inconclusive means between about -30% and that limit;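 further: parasites exposed to compound for two days anaerobically before the ATP read; on the % scale 0 is the no-effect control and ±100 the full control effect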
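Trophozoite viability was measured as ATP-dependent luminescence, read 15-30 min after reagent addition. Before that, parasites at 100 cells/well were exposed to compounds for 48 h, anaerobically, at 37 deg C.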
* = called active by the depositor; ? = inconclusive; . = not tested or not shown; [ ] = dose if it differs, or a comment. Unless noted, the call rests on the fitted dose curve; in most records, active means well fitted curve in the direction sought with a large enough effect; inconclusive means small, poorly fitted or top-dose-only effect, or another doubt; inactive means no such curve, though single readings can be large; an effect the other way counts as inactive or inconclusive.

SMILES | RORgamma inh | VP16 counter | BCR signal inh | SW480 rereplic | MCF10A rerep | Giardia killer
COc1ccc(C[C@](C)(N)C(=O)O)cc1OC | . | . | 23µM* | ? | ? | 11
Cc1c(/C=N/NC(=O)c2ccc3c(c2)OCO3)cnn1C | -20% | 0% | ? | -2% | 1% | 2
COc1cccc(CN(C)C(=O)c2cc(COc3ccc4ncccc4c3)on2)c1 | ? | 6.3µM* | ? | -6% | ? | -14
O=C(Nc1ccc(Cl)cc1)c1cc(Br)ccc1OCC(=O)N1CCOCC1 | 13% | -14% | ? | ? | ? | -22
O=C(N/N=C/c1cc([N+](=O)[O-])ccc1O)c1cccc2cc[nH]c12 | 1.4µM* | 3.5µM* | ? | 7.3µM* | ? | -1
Cc1cnc(C(=O)Nc2cccc3cccnc23)cn1 | 0.079µM* | 0.2µM* | -4% | ? | ? | -4
Cc1cc(-c2nnc(SCC(=O)Nc3c(C)cccc3C)n2N)n[nH]1 | -12% | 3% | -1% | -23% | -1% | 0
O=CNc1ccc2c3c(cccc13)-c1ccccc1-2 | . | . | . | 2.3µM* | ? | -5
Nc1nonc1-n1nnc(C(=O)N/N=C/c2ccc(OCc3ccccc3F)cc2)c1CNc1ccccc1 | -38% | -7% | 9% | -1% | ? | 17
CC(C)C[C@H](NC(=O)c1[nH]cnc1C(=O)Nc1ccc(CNC(=O)OC(C)(C)C)cc1)C(=O)OCc1ccccc1 | 5.6µM* | ? | 2% | 10% | 18µM* | -20
Cc1ccc(C(=O)c2no[n+]([O-])c2C(=O)c2ccc(C)cc2)cc1 | ? | ? | 1% | 5.2µM* | 7.3µM* | -29
CC(C)NC(=S)N/N=C1\CCCCC1C1CCCCC1 (stereo not drawn) | 1µM* | 3.5µM* | ? | ? | 18µM* | -15
Cc1[nH]c(=S)c(C#N)c(C)c1CC(=O)c1ccc(Br)cc1 | . | . | -1% | 27% | -3% | -2
COc1ccc(N(C(=O)c2csnn2)C(C(=O)NC2CCCC2)c2cccs2)cc1 (stereo not drawn) | 5% | 7% | 2% | 2% | 16% | -25
CCOc1ccc(-c2nc(CSCC(=O)NC3CC3)c(C)o2)cc1 | 8.9µM* | ? | -9% | -1% | 9% | 6
CCCN1C(=O)C(=O)c2cc(Cl)ccc21 | . | . | ? | 16µM* | 21µM* | 3
COc1ccc(CCN2CCCC(CN(C)Cc3cc(OC)ccc3OC)C2)cc1 (stereo not drawn) | 0% | -8% | -3% | -7% | 0.65µM* | -3
CCc1cc(=O)oc2cc(O[C@@H]3O[C@H](CO)[C@@H](O)[C@H](O)[C@H]3O)c(Cl)cc12 | 0% | -6% | -1% | 18µM* | -7% | 25
Cn1cccc1/C=C1\Cc2ccccc2C1=O | 1% | -6% | 1% | 5% | 8% | -6
CCCN1CNc2c(c(=O)[nH]c(=S)n2CCc2cccc(OC)c2)C1 | . | . | . | . | . | 6
O=C(NNc1ccc(F)cc1F)c1cccs1 | . | . | . | . | . | -1
Cc1c(NC(=O)c2ccccc2NC(=O)COc2ccccc2)cccc1C(=O)O | 7.9µM* | 13µM* | ? | -10% | -31% | 1
Cc1ccc(CNC(=O)C2CCC(CNc3nc(=S)[nH]c4ccccc34)CC2)cc1 (stereo not drawn) | -36% | -3% | -8% | 14% | 23µM* | -2
O=C(Nc1cccnc1)c1ccco1 | 24% | 5% | -6% | 2% | 25% | -6
O=P(O)(O)OC[C@H]1O[C@](O)(COP(=O)(O)O)[C@@H](O)[C@@H]1O | 17% | -11% | . | 3% | 0% | .
SMILES | RORgamma inh | VP16 counter | BCR signal inh | SW480 rereplic | MCF10A rerep | Giardia killer
COc1cccc(/C=C2\SC(=S)N(CCCC(=O)N(CCO)c3ccccc3)C2=O)c1 | 7.1µM* | 2.5µM* | ? | ? | ? | -6
O=C(N/N=C/c1ccc([N+](=O)[O-])o1)c1ccc(O)cc1 | 11µM* | 13µM* | ? | ? | ? | -26
Brc1ccc(CNc2nc3ccccc3n2CCN2CCCCC2)cc1 | ? | -22% | 0% | 9% | 18% | -83*
Cc1c(Cl)cccc1NC(=O)CSc1ncnc2c1cnn2CCO | -10% | -2% | 2% | ? | 1% | -18
Clc1ccc(OCc2cn3ccccc3n2)c2ncccc12 | 11µM* | ? | ? | 0% | -1% | -6
COc1ccc(C(=O)NCc2nnc(SCC(=O)Nc3nc4ccccc4s3)o2)cc1OC | 11µM* | 8.9µM* | 5% | -5% | 3% | -16
COC(=O)c1ccccc1NC(=O)C1CCCC1 | 0% | -14% | ? | -2% | -2% | -11
COc1ccccc1-c1cc(N(C)Cc2ccco2)ncn1 | -2% | -13% | . | . | . | .
CCCCN1CCNC[C@@H]1c1ccccc1 | . | . | -8% | -4% | -6% | -30
C/C(CCN1CCCCc2nc(C)c(C)cc21)=N\O[C@@H](C)c1cc(-c2c(C)cc(C)cc2C)no1 | -28%[10 µM] | 6%[10 µM] | . | . | . | .
CCOc1ccc(NC(=O)CSC2=Nc3ccccc3C3=NC(CC(=O)NCc4ccccc4OC)C(=O)N23)cc1 (stereo not drawn) | . | . | 11% | . | . | .
CC[C@H](C)[C@H](NC(=O)[C@H](C)NC(=O)[C@H](Cc1cnc[nH]1)NC(=O)[C@@H]1CCCN1C(=O)CNC(=O)[C@H](CC(C)C)NC(=O)[C@H](CC(C)C)NC(=O)[C@H](Cc1ccc(O)cc1)NC(=O)CNC(=O)[C@H](C)NC(=O)[C@H](CO)NC(=O)[C@H](CC(N)=O)NC(=O)[C@H](CC(C)C)NC(=O)[C@@H](NC(=O)[C@H](Cc1c[nH]c2ccccc12)NC(=O)CN)[C@@H](C)O)C(=O)N[C@@H](CC(=O)O)C(=O)N[C@@H](CC(N)=O)C(=O)N[C@@H](Cc1cnc[nH]1)C(=O)N[C@@H](CCCNC(=N)N)C(=O)N[C@@H](CO)C(=O)N[C@@H](Cc1ccccc1)C(=O)N[C@@H](CO)C(=O)N[C@@H](CC(=O)O)C(=O)N[C@@H](CCCCN)C(=O)N[C@@H](Cc1cnc[nH]1)C(=O)NCC(=O)N[C@@H](CC(C)C)C(=O)N[C@H](C(N)=O)[C@@H](C)O | -21% | 0% | . | . | . | .
COC(=O)C1=C(C)N(C)C(=O)NC1c1ccc(O)c(OC)c1 (stereo not drawn) | ? | -16% | -9% | -8% | 2% | 20
COc1cc(CC(=O)OCC(=O)N2CC(C)CC(C)C2)cc(OC)c1OC (stereo not drawn) | -28% | -2% | 0% | 2% | 3% | 3
O=C(COC(=O)c1ccco1)Nc1nnc(-c2ccccc2)o1 | . | . | ? | -442% | ? | 5
O=C(CC1SC(=Nc2ccccc2)N(Cc2ccccn2)C1=O)Nc1ccc(Br)cc1 (stereo not drawn) | ? | -7% | -5% | 16µM* | 23µM* | -5
CC(NNC(=O)c1ccccc1)c1ccccc1 (stereo not drawn) | 4% | 0% | . | 0% | -3% | .
Cc1cccc(NC(=O)CSCC(=O)N2CCN(Cc3ccc4c(c3)OCO4)CC2)c1 | . | . | -6% | -3% | 4% | -18
CCCn1c(C(C)Nc2nc(-c3ccc(C)cc3)cs2)nc2ccccc21 (stereo not drawn) | 5.6µM* | 18µM* | -4% | 8% | ? | -16
